Assay [1] has as its target Aldehyde dehydrogenase, mitochondrial (Homo sapiens) (UniProt P05091). Description: qHTS for Inhibitors of the Aldehyde Dehydrogenase Family (ALDH2) Primary screen (AID 2061308). Also: nearly all actives have a fitted effect of over 55% in size. Conditions: ALDH2 enzyme inhibition qHTS, 1536-well; series mostly up to 56 µM. In general terms: qHTS replaces the single test concentration by a dilution series.
Assay [2] deals with Retinaldehyde dehydrogenase 3 (Homo sapiens) (UniProt P47895). Description: qHTS for Inhibitors of the Aldehyde Dehydrogenase Family (ALDH1A3) Primary screen (AID 2061315). Conditions: ALDH inhibition qHTS; series mostly up to 56 µM.

Results filed as inconclusive are left out. Entries that show only a call come without a potency. Calls of active or inactive are those of the source. Calls follow the shape of the dose curve; as a rule, active = well fitted curve in the direction sought with a large enough effect; inconclusive = small, poorly fitted or top-dose-only effect, or another doubt; inactive = no such curve, though single readings can be large; an effect the other way counts as inactive or inconclusive.

For the molecule `COc1ccc(CN(Cc2ccccc2)C(=O)c2ccccc2O)cc1COc1ccc(NC(C)=O)cc1`, the Potency entry in assay [1] and in assay [2] was “inactive” each time.
Take `O=C(O)c1ccc2c(c1)C(=O)N([C@H](Cc1c[nH]c3ccccc13)C(=O)O)C2=O`: the Potency result in assay [1] and in assay [2] was “inactive” in each case.
Consider `CCOc1ccc(CCNC(=O)c2cc3sccc3[nH]2)cc1OCC`, for which the Potency result in assay [1] and in assay [2] was “inactive” each time.
As to `Cc1ccc(-c2ccc(=O)n(CC(=O)N(C)CCN(C)C)n2)cc1`, the Potency result in assay [1] and in assay [2] was “inactive” in each case.
Turning to `CN(C)c1ccc(-c2cc(O)c3ncccc3c2)cc1`, the Potency result in assay [1] and in assay [2] was “inactive” in each case.
Consider `CCC(C)(CCN1CCOCC1)N(Cc1cc2ccccc2n(C)c1=O)C(=O)C1CCCCC1` (centres undefined), for which the Potency entry in assay [1] and in assay [2] was “inactive” throughout.
Take `COCCN(CCOC)c1nc(C)nc2c1nc(-c1ccccc1)n2CCN1CCCC1`: the Potency entry in assay [1] and in assay [2] was “inactive” each time.
For `COc1cc(OC)cc(-c2nnc3n2N=C(c2ccc(OC)c(OC)c2)CS3)c1`, the Potency result in assay [1] and in assay [2] was “inactive” in each case.
With `O=C(O)c1ccc(CSc2nnc(-c3cccc(S(=O)(=O)NC4CCCC4)c3)n2-c2ccc(F)cc2)cc1`, the Potency entry in assay [1] and in assay [2] was “inactive” throughout.
Consider `Cc1cc2c(s1)c1cnn(Cc3cccc(C)c3F)c(=O)c1n2C`, for which the Potency result in assay [1] and in assay [2] was “inactive” in each case.
With `Cc1cccc(-c2csc3ncnc(Sc4nnnn4C)c23)c1`, the Potency entry in assay [1] and in assay [2] was “inactive” in each case.
With `COc1ccccc1C1=Nn2c(nnc2-c2ccccc2OC)SC1`, the Potency entry in assay [1] and in assay [2] was “inactive” throughout.
Take `COc1cc2nc(N3CCN(C(=O)c4ccco4)C4CCCCC43)nc(N)c2cc1OC` (centres undefined): the Potency result in assay [1] and in assay [2] was “inactive” throughout.
Turning to `COc1ccc2c(=O)n3nc(Nc4cccc(N5CCN(C)CC5)c4)sc3nc2c1`, the Potency entry in assay [1] and in assay [2] was “inactive” each time.
Turning to `CC(=O)c1cccc(NC(=O)c2cnn3c(C)cc(C)nc23)c1`, the Potency result in assay [1] and in assay [2] was “inactive” in each case.
As for `O=[S+]([O-])(c1ccc2c(c1)OCCO2)N1CCN([S+](=O)([O-])c2c(F)cc(O)cc2F)CC1`, the Potency result in assay [1] and in assay [2] was “inactive” throughout.
As to `CN(C)c1ccc(C2N=C(Nc3nc4ccccc4o3)NC3=C2C(=O)CCC3)cc1` (centres undefined), the Potency entry in assay [1] and in assay [2] was “inactive” each time.
As to `CCOC(=O)CC(=O)Nc1ncnc2c1C(c1ccccc1)c1c(ccc3ccccc13)O2` (centres undefined), the Potency entry in assay [1] and in assay [2] was “inactive” in each case.
Take `CC(=O)Nc1ccc(S(=O)(=O)Nc2nccs2)cc1`: the Potency result in assay [1] and in assay [2] was “inactive” in each case.
`Cc1cc2c(s1)c1cnn(Cc3ccccc3Br)c(=O)c1n2C`: the Potency entry in assay [1] and in assay [2] was “inactive” throughout.
Consider `Nc1nc2c(ncn2C2OC3COP(=O)(O)OC3C2O)c(=O)[nH]1` (centres undefined), for which the Potency result in assay [1] and in assay [2] was “inactive” each time.
With `Cc1ccc(S(=O)(=O)Nc2cnccc2C(=O)Nc2ccc(-c3nn[nH]n3)cc2)cc1`, the Potency result in assay [1] and in assay [2] was “inactive” throughout.
On to `COc1ccc(C2Nc3ccccc3C(=O)N2Cc2cccc(OC)c2OC)cc1COc1c(C)cc(NC(C)=O)cc1C` (centres undefined), for which the Potency entry in assay [1] and in assay [2] was “inactive” in each case.
For the molecule `C=C(C(=O)O)[C@H]1C[C@]2(C)C(=O)CC[C@]23O[C@H]1C[C@@H]3C`, the Potency entry in assay [1] and in assay [2] was “inactive” in each case.
Take `O=C(CSc1nc2ccccc2[nH]1)N1CCOCC1`: the Potency result in assay [1] and in assay [2] was “inactive” each time.
As for `O=[S+]([O-])(Nc1ccccc1)c1ccc(NCc2cccc(Cl)c2F)cc1`, the Potency result in assay [1] and in assay [2] was “inactive” throughout.
`COc1cc(/C=C/CO)cc(OC)c1O[C@@H]1O[C@H](CO[C@@H]2O[C@H](CO)[C@@H](O)[C@H](O)[C@H]2O)[C@@H](O)[C@H](O)[C@H]1O`: the Potency entry in assay [1] and in assay [2] was “inactive” each time.
For the molecule `Cc1cccc(NC(=O)CN2CCC(c3ccccn3)CC2)c1`, the Potency result in assay [1] and in assay [2] was “inactive” in each case.
Consider `C/C=C1\[C@H](O[C@@H]2O[C@H](CO)[C@@H](O)[C@H](O)[C@H]2O)OC=C(C(=O)OCCc2ccc(O)cc2)[C@H]1CC(=O)OCCc1ccc(O)cc1`, for which the Potency entry in assay [1] and in assay [2] was “inactive” in each case.
Turning to `Cc1ccc(-c2cc(C(=O)Nc3ccc(Cl)cc3)c3ccccc3n2)cc1C`, the Potency result in assay [1] and in assay [2] was “inactive” throughout.
As to `Cc1cc2c(s1)c1cnn(Cc3cc(F)c(F)c(F)c3F)c(=O)c1n2C`, the Potency result in assay [1] and in assay [2] was “inactive” each time.
Consider `COc1ccc(-c2ccc3ncnc(NCC4CCCO4)c3c2)cc1OC` (centres undefined), for which the Potency result in assay [1] and in assay [2] was “inactive” throughout.
Regarding `CN(C)c1cccc(NS(=O)(=O)c2ccc(NC(=O)Cc3ccc(Cl)c(Cl)c3)cc2)c1`, the Potency result in assay [1] and in assay [2] was “inactive” in each case.
With `Cc1noc(C)c1-c1ccc2ncnc(NCc3cc(F)cc(F)c3)c2c1`, the Potency entry in assay [1] and in assay [2] was “inactive” in each case.
As to `Cc1ccccc1NC(=O)CN1C(=O)N/C(=C\c2cccn2-c2cccc(C(=O)O)c2)C1=O`, the Potency entry in assay [1] and in assay [2] was “inactive” each time.
In the case of `O=C(Nc1ccc(-c2cn[nH]c2)cc1)Nc1nnc(-c2ccncc2)s1`, the Potency entry in assay [1] and in assay [2] was “inactive” in each case.
`COC(=O)c1ccc(OC(C)=O)c2ncccc12`: the Potency entry in assay [1] and in assay [2] was “inactive” throughout.
Turning to `O=C(Nc1ccc(Br)cc1)Nc1nnc(-c2ccncc2)s1`, the Potency entry in assay [1] and in assay [2] was “inactive” each time.
Consider `CCCn1c(C)nc2c(NCCO)nc(C)nc21`, for which the Potency result in assay [1] and in assay [2] was “inactive” each time.
Turning to `Cc1ccc(-c2cc(C(=O)Nc3ccn[nH]3)c3ccccc3n2)cc1C`, the Potency entry in assay [1] and in assay [2] was “inactive” throughout.
In the case of `Cc1ccc(S(=O)(=O)N2CCN(c3nc(C#N)nc4ccccc34)CC2)cc1`, the Potency result in assay [1] and in assay [2] was “inactive” each time.
For `CC(=O)Nc1ccc(Cl)cc1C(=O)c1ccc[nH]1`, the Potency entry in assay [1] and in assay [2] was “inactive” in each case.
Consider `C=C(C)C(=O)O[C@H]1[C@H]2C(=C)C(=O)O[C@@H]2C[C@@H](C)[C@@H]2O[C@@H]2C(=O)[C@](C)(O)[C@@H]1OC(C)=O`, for which the Potency result in assay [1] and in assay [2] was “inactive” each time.
With `CC1CCC2(C(=O)OC3OC(COC4OC(CO)C(O)C(O)C4O)C(O)C(O)C3O)CCC3(C)C(=CCC4C5(C)CCC(O)C(C)(C(=O)O)C5CCC43C)C2C1(C)O` (centres undefined), the Potency result in assay [1] and in assay [2] was “inactive” in each case.
Take `FC(F)(F)c1ccccc1-c1nc(NCc2ccc(-c3cccnc3)cc2)c2[nH]cnc2n1`: the Potency result in assay [1] and in assay [2] was “inactive” throughout.
Turning to `Cc1cc(C)nc(NC(=S)N2CCN(c3nccs3)CC2)c1`, the Potency result in assay [1] and in assay [2] was “inactive” each time.
In the case of `CNC(=O)C1=C(C)NC(Nc2nc3ccccc3o2)=NC1c1nn(C)cc1Cl` (centres undefined), the Potency entry in assay [1] and in assay [2] was “inactive” each time.
As to `O=C(O)CNc1cccc(-c2nn3c(=O)cc(N4CCNCC4)nc3s2)c1`, the Potency entry in assay [1] and in assay [2] was “inactive” throughout.
In the case of `CCOC(=O)c1cccc(NS(=O)(=O)c2ccc(NC(=O)Cc3ccc(Cl)c(Cl)c3)cc2)c1`, the Potency entry in assay [1] and in assay [2] was “inactive” throughout.
`O=C1NS(=O)(=O)C(c2ccccc2)C1c1ccccc1` (centres undefined): the Potency result in assay [1] and in assay [2] was “inactive” each time.
On to `Oc1ccc(/C=C/c2c(F)cccc2F)c2cccnc12`, for which the Potency result in assay [1] and in assay [2] was “inactive” in each case.
With `CC1CN(c2cc3c(cc2F)c(=O)c(C(=O)O)cn3-c2ccc(F)cc2F)CCN1` (centres undefined), the Potency result in assay [1] and in assay [2] was “inactive” throughout.
